# The list is not random: actives were taken first. Their share in the collection is about 1%.
# TcdB GH inh = inhibitors of Clostridioides difficile toxin B glycohydrolase; TcdB glycohydrolase enzymatic assay, plate reader; inhibition, % at 9.99 µM; actives 0.24% (n = 350,000); AID 652162; in the data active = inhibition above about 10%
# Yp Topo-I inh = Y. pestis Topo-I inhibition via cleavage products; actives 0.064% (n = 360,000); Y. pestis Topo-I cleavage product accumulation, plate reader; activity, % at 10 µM; in the data active = activity above about 50%, passing the limit was not always enough
# BioA inh = BioA (M. tuberculosis) enzyme inhibition | purified M. tuberculosis BioA enzyme, plate reader | inhibition, % at 9.99 µM | actives 0.096% (n = 360,000) | AID 602481; in the data active = inhibition above about 40%
# FadD28 FP inh = blocks FadD28 binding to the bisubstrate probe; fluorescence polarization; inhibition, % at 12.5 µM; actives 0.22% (n = 360,000); AID 588549; in the data active = inhibition above about 8.5%, passing the limit was not always enough
# MazF activator = increases E. coli MazEF RNase cleavage of RNA; actives 0.32% (n = 350,000); activation, % at 20 µM; FAM/BHQ RNA-DNA oligo cleavage fluorescence, 5 h; P0AE70; AID 504720; in the data active = activation above about 50%
# Target sequence (P0AE70 whole entry, looked up): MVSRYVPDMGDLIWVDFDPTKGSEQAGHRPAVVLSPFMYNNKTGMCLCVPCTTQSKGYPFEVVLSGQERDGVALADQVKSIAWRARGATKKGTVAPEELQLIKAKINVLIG
# DUSP3 inh = DUSP3 (human) phosphatase inhibition. recombinant VHR phosphatase, pNPP absorbance. inhibition, % at 13.3 µM. actives 0.52% (n = 290,000). AID 1654; in the data active = inhibition above about 50%
# Target sequence (P51452 whole entry, looked up): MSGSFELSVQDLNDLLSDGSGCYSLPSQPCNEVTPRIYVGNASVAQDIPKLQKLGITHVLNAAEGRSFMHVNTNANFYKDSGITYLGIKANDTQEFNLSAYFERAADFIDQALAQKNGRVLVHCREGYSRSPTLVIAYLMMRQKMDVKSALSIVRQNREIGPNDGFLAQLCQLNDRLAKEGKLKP
# * hit, by the source's call; nt = no result given.
SMILES,TcdB GH inh,Yp Topo-I inh,BioA inh,FadD28 FP inh,MazF activator,DUSP3 inh
C[C@@H]1CN([C@H](C)CO)S(=O)(=O)c2ccc(-c3ccncc3)cc2O[C@H]1CN(C)Cc1ccc(Oc2ccccc2)cc1,-12.4,nt,-7.7,nt,nt,nt
CCC(c1ccccc1)c1nnc(NC(=O)c2ccco2)s1 (stereo not given),0.3,-6.6,-1.3,0.4,6.0,24.6
COc1cc(NC(=O)c2ccccc2)c(OC)cc1NC(=O)Cc1ccc(Br)cc1,0.4,18.6,-0.6,0.1,54.6*,21.9
COc1ccc(NS(=O)(=O)c2ccc(NS(=O)(=O)c3cccc(C(=O)O)c3)cc2)cc1,0.0,-4.4,-5.3,-2.6,-5.4,29.7
CC1CCN(CCCn2c(=S)[nH]c3c(sc4ccccc43)c2=O)CC1,11.5*,0.4,1.6,-2.6,-1.3,2.8
Cc1ccc(S(=O)(=O)Oc2ccccc2/C=N/Nc2ccc(C(=O)O)cc2)cc1,2.6,3.2,-0.8,9.1*,5.2,29.8
Oc1cccc(/C=N/N2CCN(c3ccccn3)CC2)c1,2.4,6.0,2.4,-2.2,0.5,-4.3
O=C(Cc1ccncc1)NCC[C@@H]1CC[C@H](NC(=O)Nc2cccc(F)c2)[C@H](CO)O1,-2.3,nt,2.0,nt,nt,nt
COCCn1c(SCCN2CCOCC2)nc2c1c(=O)[nH]c(=O)n2C,0.2,3.6,-1.2,-0.2,9.1,58.3*
Cc1ccc(CN2CCCN(Cc3c(F)cccc3Cl)S2(=O)=O)cc1,3.6,19.6,0.1,nt,-7.5,9.6
Cc1cccn2c(=O)c(/C=C3\SC(=S)NC3=O)c(NCCCN3CCOCC3)nc12,1.3,13.4,1.0,5.5,-128.9,2.6
CN(C)c1ccc(N=Cc2nc(-c3ccccc3)oc2OC(=O)c2cccc(Cl)c2)cc1,nt,5.6,nt,0.8,125.8*,32.8
Clc1ccc(-c2nc3cnccn3c2Nc2ccc3c(c2)OCO3)cc1,-0.2,5.7,12.0,-2.1,7.7,15.1
O=C(Nc1ccc(O)cc1C(=O)O)c1ccc2c(c1)C(=O)N(Cc1ccco1)C2=O,nt,1.7,-0.2,2.6,-3.2,-13.3
Oc1ccc(O)c(C=NNC(=S)NC2CC3CC2C2C=CCC32)c1 (stereo not given),-0.1,-15.4,-0.2,17.8*,13.8,nt
CCC(=O)Nc1ccc2c(c1)OC[C@@H](C)N(C(=O)NC(C)C)C[C@@H](C)[C@@H](OC)CN(C)C2=O,17.9*,nt,-1.8,nt,nt,nt
Oc1ccccc1Oc1c(F)c(F)nc(N2CCCC2)c1F,0.8,-4.0,5.7,20.8*,14.1,-5.7
Cc1[nH]c(C)c(S(=O)(=O)N2CCCCC2C)c1C(=O)N1CCCC1 (stereo not given),0.3,1.1,-2.1,0.2,-0.2,56.3*
O=C(NCCn1cc(SCc2ccccc2)c2ccccc21)c1ccccc1F,1.9,50.2*,-0.4,0.3,-5.3,0.2
O=C(N/N=C/c1ccc(OC(=O)c2ccc3c(c2)OCO3)cc1)c1cncc(Br)c1,nt,1.3,-1.0,-0.5,-53.1,50.8*
COc1ccc(/C=C2\SC(=S)N(CCCC(=O)Nc3cc(C)on3)C2=O)cc1OC,0.8,-7.5,-0.3,0.2,150.4*,10.1
COc1ccc(C)cc1N(C(=O)c1ccco1)C(C(=O)NC1CCCC1)c1ccc(N2CCOCC2)cc1 (stereo not given),0.9,25.5,-0.3,-2.4,-4.7,52.0*
CCn1c(SCC(=O)NC2CCCC2)nnc1-c1ccco1,1.0,7.2,-0.6,0.9,3.4,-2.6
CCN1/C(=C2\OC(=S)N(C)C2=O)C=Cc2ccccc21,10.8*,6.0,-2.4,1.6,655.7*,-4.6
O=c1[nH]c2cc(O)ccc2c2ccccc12,10.3*,-2.0,0.5,-3.9,nt,nt
SMILES,TcdB GH inh,Yp Topo-I inh,BioA inh,FadD28 FP inh,MazF activator,DUSP3 inh
O=c1cc(CSc2nnc(COc3ccc(Cl)cc3)o2)c2ccccc2[nH]1,nt,23.0,nt,-3.4,50.8*,-14.9
CCOc1ccc(N=Nc2ccc(O)c3ncccc23)cc1,0.3,-2.4,0.7,-0.2,-2.0,-2.0
O=c1ccc2cc3c([nH]c4ccc(Br)cc43)oc-2c1O,nt,-36.4,2.7,21.5*,nt,-8.6
COCC(=O)N1CC2(CCN(C(=O)NC(C)C)CC2)c2c(n(C)c3cc(OC)ccc23)[C@H]1CO,-1.7,nt,nt,nt,nt,nt
O=C(NC1CCCC1)c1sc(=S)n2c1[nH]c(=O)c1ccccc12,nt,7.0,-2.3,28.8*,-11.7,37.3
COc1ccc(CN(Cc2cccn2C)C(=O)c2cc3cc(OC)ccc3[nH]2)cc1,0.5,51.1*,-0.1,0.5,-3.9,-3.6
CN1C(=O)c2cc(NC(=O)c3cccs3)ccc2OC[C@H]2O[C@H](CC(=O)O)CC[C@H]21,nt,nt,0.9,nt,nt,nt
COc1ccc(CNc2ncnc3c2[nH]c2ccccc23)cc1,0.9,-12.3,11.4,-3.4,20.0,5.1
CC1CCCCN1CCCNC(=O)c1nn(C)c2c1CS(=O)(=O)c1ccccc1-2 (stereo not given),0.2,-2.6,-2.1,-0.6,3.6,59.1*
COc1ccc(Cn2c(=O)[nH]c3cc(C(=O)NC4CCCC4)ccc3c2=O)cc1,1.3,4.6,-0.4,-0.5,-13.4,1.5
O=C(C[C@H]1CC[C@H]2[C@@H](COC[C@@H](O)CN2C(=O)c2cccnc2)O1)NCc1ccccc1,-0.1,nt,-0.8,nt,nt,nt
O=C(Cc1coc2cc(O)ccc12)NNC(=O)c1cccs1,19.4*,-1.0,-1.9,-0.4,5.5,nt
COCC(=O)Nc1ccc2c(c1)C(=O)N(C)C[C@H](OC)[C@H](C)CN(Cc1ccccc1)[C@@H](C)CO2,-0.2,nt,-1.4,nt,nt,nt
S=c1[nH]nc(-c2ccccn2)n1/N=C/c1ccc(Cl)cc1,15.2*,-2.2,nt,0.7,2.1,2.6
CC(=O)N[C@H]1CC[C@@H](CCNC(=O)C2CCCCC2)O[C@H]1CO,0.1,nt,nt,nt,nt,nt
O=C(c1ccc(Cn2c(=O)[nH]c3ccccc3c2=O)cc1)N1CCN(c2ccc(Cl)cc2)CC1,nt,26.4,-0.6,-3.8,-11.0,28.6
COCc1cn(CC[C@@H]2CC[C@@H](NC(=O)Nc3ccc(OC)cc3)[C@@H](CO)O2)nn1,-0.4,nt,0.3,nt,nt,nt
O=C(Nc1cc(S(=O)(=O)N2CCOCC2)ccc1N1CCOCC1)c1ccccc1Cl,14.3*,13.8,0.9,-0.4,3.2,nt
CCN(CC)c1ccc2cc(C(=O)NNC(=O)c3ccc(S(=O)(=O)N4CCCCC4)cc3)c(=O)oc2c1,nt,5.1,-3.4,-2.4,75.0*,-1.6
COc1cc(/C=C(\C#N)C(=O)N2CCCCC2)ccc1O,14.3*,3.3,-0.1,-2.9,-2.2,-0.5
CCN1C(=O)C(=Cc2cc(C)n(C3CC3)c2C)C(=O)N(CC)C1=S,nt,-3.4,0.1,-1.4,676.8*,0.4
Cc1ccc(S(=O)(=O)N(C)CC(=O)O/N=C(\N)c2ccccn2)cc1,nt,1.5,nt,-1.9,60.9*,10.4
Cc1ccc(CNC(=O)CN2C(=O)NC(C)(c3ccc(Cl)cc3)C2=O)cc1 (stereo not given),2.5,-4.5,0.8,0.8,-5.5,5.9
O=C(O)c1cc(N/N=C/C(Cl)=C/c2ccccc2)ccc1Cl,-0.3,11.5,1.9,18.9*,-3.3,5.3
O=C(Nc1cc(F)ccc1F)N1CC(=O)N2[C@H](CO)[C@@H](c3ccc(C#CC4CCCC4)cc3)[C@H]2C1,0.3,nt,nt,nt,nt,nt
